The values that follow come from PubChem BioAssay (NCI).

SMILES strings stand for the structures. The panel holds about 83,000 compounds, 20% with a hit somewhere; the sample as a whole holds those more often.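 Assay: single dose, 48 h. Readout: percent growth (0 = no net growth; negative = cell death). Active: <10.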 A number with no mark means an inactive call. Activity calls are given as the source filed them.

Holding throughout (test): NCI-60 one-dose screen, 48 h (100 = growth as untreated, 0 = no growth, -100 = all killed)
Common to all, as to settings: 10 µM unless noted

Assay [1] deals with SR leukemia.
Assay [2] has as its system RPMI-8226 leukemia.
Assay [3] has as its system OVCAR-8 ovarian.
The test system of assay [4] is OVCAR-5 ovarian.
For assay [5], the system named is OVCAR-4 ovarian.
The subject of assay [6] is SK-OV-3 ovarian.
The test system of assay [7] is IGROV1 ovarian.
Assay [8] relates to HS 578T breast.
Assay [9] has as its system NCI/ADR-RES ovarian.
The test system of assay [10] is T-47D breast.
Assay [11] deals with BT-549 breast.
The test system of assay [12] is MDA-MB-435 melanoma.
In assay [13] the test system is SW-620 colon.
The test system of assay [14] is MCF7 breast.
Assay [15] has as its system HCT-116 colon.
Assay [16] relates to HCC-2998 colon.
In assay [17] the test system is KM12 colon.

Take `CCCC(=O)NC(c1cccnc1)c1cc(C(C)(C)C)c2cccnc2c1O` (centres undefined): the growth in assay [1] is 11.5%; in [2], 24.5%; in assay [3], 17.3%; in [4], 40.8%; in assay [5], 31.1%; in [6] it was 7.42% (active). The growth in [7] is 6.31% (active); in assay [8], 46.6%; in assay [9], 21.2%; in [10], 24.1%; in assay [11], 24.8%; in assay [12], 30.2%. Besides, the growth in [13] was 34.2%; in assay [14], 10.9%; in [15], 21.7%; in [16], 51.4%; in [17], 18.8%.

`COc1cc(-c2nn(C(C)(C)C)cc2-c2ccnc(NCCCNS(=O)(=O)c3ccccc3)n2)ccc1Cl`: the growth is 56% in [1]; 56.3% in assay [2]; 84.9% in [3]; 84.3% in assay [4]; 57.6% in [5]; 103% in assay [6]. Further, the growth was 55.2% in assay [7]; 68.3% in assay [8]; 71% in assay [9]; 82.3% in assay [10]; 81.1% in assay [11]; 84% in assay [12]. The growth was 90.3% in assay [13]; 70.1% in [14]; 59.9% in assay [15]; 95.6% in assay [16]; 86.5% in [17].

For the compound `C#C[C@]1(O)CC[C@H]2[C@@H]3CC=C4c5sc(-c6ccc(C)cc6)nc5CC[C@]4(C)[C@H]3CC[C@@]21C`, the growth was 0.0897% (active) in assay [1]; -27.4% (active) in assay [2]; 58.4% in [3]; 93.5% in assay [4]; 65.3% in [5]; -7.23% (active) in [6]. Besides, the growth in [7] was 49.3%; in [8] it was -26.9% (active); in assay [9] it was 56.6%; in [10], 50.4%; in assay [11] it was 47.8%; in [12], -46.4% (active). The growth in [13] was -37.5% (active); in [14] it was 1.73% (active); in [15], 29.4%; in assay [16], 62.6%; in assay [17] it was 12.7%.

In the case of `COc1ccc2c(c1)c(-c1cc(N)n3nc(-c4cn(C)c5ccc(OC)cc45)cc3n1)cn2C`, the growth in [1] is -12.2% (active); in assay [2], -0.83% (active); in [3], 97.9%; in [4], 117%; in [5], 109%; in assay [6], 134%. For the same compound, the growth in assay [7] is 105%; in assay [8], 110%; in [9], 120%; in assay [10], 96.2%; in assay [11], 117%; in assay [12], 112%. Further, the growth in [13] is -20.6% (active); in assay [14], 32.5%; in assay [15], -4.19% (active); in [16] it was 114%; in [17], 96.9%.

As for `NC(N)=Nc1ccc(Oc2cccc(NC(N)=Nc3ccc(Cl)c(C(F)(F)F)c3)c2)cc1`, the growth in assay [1] is 7.43% (active); in assay [2], 41.4%; in [3] it was 66.8%; in [4], 48.1%; in [5], 62.4%; in [6] it was 54.9%. Also, the growth is -10.5% (active) in assay [7]; 35.8% in assay [8]; 95.4% in assay [9]; 57.9% in assay [10]; 43.8% in assay [11]; 62.9% in assay [12]. The growth in assay [13] is 57%; in [14], 42%; in assay [15] it was 44.9%; in assay [16] it was 66.2%; in assay [17], 26.2%.

With `COc1ccc2[nH]cc(/C=N/Nc3nc4ccccc4s3)c2c1`, the growth is 45.5% in [1]; 47.2% in assay [2]; 67.1% in assay [3]; 73.2% in [4]; 67.2% in assay [5]; 65.7% in assay [6]. The growth was 29.8% in assay [7]; 60.6% in [8]; 66% in [9]; 2.18% (active) in [10]; 58.7% in [11]; 66.2% in assay [12]. Further, the growth in assay [13] was 74.7%; in assay [14], 22.5%; in [15], 46.8%; in assay [16], 41%; in [17], 13.6%.

Turning to `N#Cc1cccc(NC(=O)c2cc(-c3ccc(F)cc3F)ccc2O)c1`, the growth in assay [1] is 27.3%; in assay [2], -8.42% (active); in assay [3], 10.8%; in assay [4], 14.6%; in assay [5], 8.85% (active); in assay [6], 5.89% (active). Further, the growth was 13.2% in assay [7]; 3.15% (active) in assay [8]; 4.64% (active) in assay [9]; 7.54% (active) in assay [10]; -0.215% (active) in [11]; 2.73% (active) in assay [12]. The growth in assay [13] is 13.4%; in [14], 2.47% (active); in assay [15], 5.45% (active); in [16], 22.7%; in [17], 2.94% (active).
